Test results from PubChem BioAssay (NCI).
About 83,000 compounds went through this panel and 20% of them were active in at least one assay; those are over-represented in the sample as a whole.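 Method: cells in 96-well plates; compound added at one concentration; 48 h incubation; percent growth measured; values under 10 scored active.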 Activity calls are given as the source filed them.

Assays:
Experiment in all cases: NCI-60 one-dose screen, 48 h (100 = growth as untreated, 0 = no growth, -100 = all killed)
Details in all cases: 10 µM
[1] = system: NCI-H23 lung
[2] = system: NCI-H226 lung
[3] = system: NCI-H322M lung
[4] = system: NCI-H460 lung
[5] = system: NCI-H522 lung
[6] = system: A549/ATCC NSCLC
[7] = system: 786-0 renal
[8] = system: COLO 205 colon
[9] = system: DU-145 prostate
[10] = system: K-562 leukemia
[11] = system: MALME-3M melanoma
[12] = system: MDA-MB-231 breast
[13] = system: RXF 393 renal
[14] = system: SF-268 CNS
[15] = system: SF-295 CNS
[16] = system: SF-539 CNS
[17] = system: M14 melanoma
[18] = system: HCT-15 colon
[19] = system: UACC-257 melanoma
[20] = system: HOP-62 NSCLC

Measured: growth

COc1cc(Nc2ccnc(NCCNc3ccnc4cc(Cl)ccc34)n2)cc(OC)c1
inactive: [1] 38.2% | [2] 55.5% | [3] 46.5% | [4] 27.8% | [5] 17.7% | [6] 42.9% | [7] 35.4% | [9] 63.9% | [12] 27.1% | [13] 46.2% | [14] 50.5% | [15] 39.9% | [18] 28.8%
active: [8] 2.21% | [10] 2.17% | [11] -68.3% | [16] -65.9% | [17] -79.9%

C[C@]12CC[C@@H]3c4ccc(O)cc4C[C@@H](O)[C@H]3[C@@H]1CC[C@@H]2O
inactive: [1] 110% | [2] 101% | [3] 102% | [4] 108% | [5] 106% | [6] 94.6% | [7] 105% | [8] 119% | [9] 110% | [10] 105% | [11] 102% | [12] 107% | [13] 110% | [14] 109% | [15] 112% | [16] 96.5% | [19] 88.6% | [17] 105% | [18] 102%

O=[N+]([O-])c1cccc(N=Cc2ccc3c(c2)OCO3)c1
inactive: [1] 104% | [2] 104% | [3] 112% | [20] 109% | [4] 120% | [5] 89.8% | [7] 106% | [8] 120% | [9] 119% | [10] 100% | [12] 130% | [13] 118% | [14] 114% | [15] 102% | [16] 115% | [19] 102% | [17] 97.7% | [18] 122%

CCOC(=O)CNC(=O)CCCCSc1ncnc2nc[nH]c12
inactive: [1] 113% | [2] 94.5% | [3] 173% | [4] 97% | [5] 102% | [6] 109% | [7] 97.9% | [8] 111% | [9] 113% | [10] 85.7% | [12] 108% | [14] 113% | [15] 127% | [16] 91.2% | [19] 81.2% | [17] 100%

CCCC#CCN(CC)CC
inactive: [1] 111% | [2] 107% | [3] 108% | [4] 107% | [5] 97.6% | [6] 93.8% | [7] 100% | [8] 110% | [9] 123% | [10] 103% | [11] 111% | [12] 109% | [13] 112% | [14] 111% | [15] 80.2% | [16] 99.6% | [19] 93.6% | [17] 108% | [18] 99.6%

COc1ccc2c(c1)C(=O)c1c-2c(OCCN(C)C)nc2cc(OC)c(OC)cc12
inactive: [1] 53.1% | [2] 58% | [3] 57.2% | [4] 36.6% | [5] 42.1% | [6] 47.8% | [7] 79.1% | [8] 66.5% | [9] 52% | [10] 62% | [12] 72.3% | [13] 70.4% | [14] 41% | [15] 21.5% | [16] 71.9% | [19] 103% | [17] 88.8% | [18] 76.8%

Cc1ccc(NC(=O)Nc2c(Cl)cccc2Cl)cn1
active: [5] -10.6%
inactive: [1] 109% | [2] 140% | [3] 119% | [4] 106% | [6] 57.3% | [7] 113% | [8] 135% | [9] 123% | [10] 47.7% | [11] 109% | [12] 95.4% | [13] 77.3% | [14] 116% | [15] 117% | [16] 97.7% | [19] 99.6% | [17] 96.1% | [18] 100%

Nc1ccn(C2CC(O)C(CO)O2)c(=O)n1 (stereo not drawn)
inactive: [1] 105% | [2] 99.1% | [3] 223% | [4] 102% | [5] 109% | [6] 108% | [7] 100% | [8] 108% | [9] 120% | [10] 99.5% | [12] 115% | [14] 110% | [15] 116% | [16] 98.3% | [19] 113% | [17] 106% | [18] 102%

COc1cc(-c2cc(C(=O)N3CCN(C(=O)c4ccccc4NCc4ccco4)CC3)nc3cc(-c4ccccc4)nn23)cc(OC)c1OC
active: [4] 7.61% | [5] -6.6% | [8] -16.7% | [9] 2.04% | [13] 6.82%
inactive: [1] 56.7% | [2] 57% | [3] 13.5% | [20] 45.2% | [7] 31.6% | [10] 12.3% | [12] 42.9% | [14] 38.6% | [15] 49.7% | [16] 17.8% | [19] 33.6% | [17] 23.8% | [18] 29.1%

COc1cccc(C(=O)Nc2ccc(CN3CCc4nc5cc(OC)c(OC)cc5cc43)cc2)c1
active: [4] 9.4%
inactive: [1] 56.9% | [2] 68.4% | [3] 61.7% | [5] 42.7% | [6] 36.5% | [7] 64.1% | [8] 44.1% | [9] 46.1% | [10] 24.5% | [11] 51.8% | [12] 48% | [13] 48.7% | [14] 47% | [15] 65.7% | [16] 66.5% | [19] 35.9% | [17] 38.1% | [18] 47.7%

CC(C)=CCc1ccc(O)c(=O)cc1C(C)C
inactive: [1] 12.9% | [3] 10.5% | [20] 14.6% | [5] 28.5% | [8] 26.7% | [9] 28.5% | [10] 11.1% | [12] 52.4% | [13] 12.7% | [14] 13.7% | [16] 20% | [19] 13.6% | [18] 38.1%
active: [2] 4.5% | [4] 5.04% | [7] 6.68% | [15] 8.22% | [17] -16.8%

O=C(O)CCCCSc1ncnc2nc[nH]c12
inactive: [1] 103% | [2] 98.6% | [3] 90.2% | [4] 109% | [5] 84.1% | [6] 101% | [7] 97.2% | [8] 103% | [9] 101% | [10] 102% | [11] 96.2% | [12] 113% | [13] 105% | [14] 98.9% | [15] 101% | [16] 102% | [19] 99.6% | [17] 103% | [18] 102%

CC12O[C@H](C[C@@H](O)[C@H]1O)n1c3ccccc3c3c4c(c5c6ccccc6n2c5c31)C(=O)N(CCCN)C4=O
inactive: [1] 28.9% | [2] 27.4% | [3] 56.3% | [4] 10.4% | [6] 31.5% | [7] 53.9% | [8] 12.9% | [9] 60.8% | [10] 15.5% | [11] 33.4% | [12] 41.1% | [13] 26.4% | [14] 36.5% | [15] 51% | [16] 39.1% | [17] 37.1% | [18] 96.4%
active: [5] -2.33%

CCOC(=O)N1C=CC2C=CC1C1C=CC=CC2N1C(=O)OCC (stereo not drawn)
inactive: [1] 108% | [2] 91% | [3] 106% | [4] 103% | [5] 89.3% | [6] 94.8% | [7] 105% | [8] 117% | [9] 112% | [10] 47.8% | [11] 94.8% | [12] 87% | [13] 86.8% | [14] 101% | [15] 116% | [16] 81.2% | [19] 87.7% | [17] 89.5% | [18] 86.2%

Clc1nc(Cl)c2c(ncn2C/C=C\Cn2cnc3c(Cl)nc(Cl)nc32)n1
active: [1] -15.8% | [2] -80.1% | [3] 8.09% | [4] 0.846% | [5] -70.6% | [6] -79.4% | [7] -4.46% | [8] -51.5% | [10] -20.6% | [11] -84.8% | [12] -100% | [14] 6.36% | [15] -10.7% | [16] -71.6% | [17] -10.5% | [18] -85.4%

CN(C)CCS(=O)(=O)CCN(C)C
inactive: [1] 107% | [2] 105% | [3] 113% | [4] 97% | [5] 117% | [6] 106% | [7] 98.7% | [8] 105% | [9] 103% | [11] 117% | [12] 88.5% | [13] 99.2% | [14] 107% | [15] 110% | [16] 100% | [19] 110% | [17] 96.7% | [18] 103%

CN(C)c1ccc(N=C2C=CC(=O)c3ccccc32)cc1
inactive: [1] 35.1% | [2] 91.7% | [3] 14.9% | [4] 15.3% | [5] 48.2% | [6] 28% | [7] 90.3% | [8] 11.8% | [10] 69.8% | [12] 59.5% | [13] 81.2% | [14] 73.9% | [15] 60.5% | [16] 88.7% | [19] 65.3% | [18] 53.5%
active: [9] -58% | [11] -11.2% | [17] -18.2%
